Calls of active or inactive are those of the source. How the calls were made is not given here.

The inhibition is how much of the control response was suppressed.

Chain of Pantothenate synthetase (Mycobacterium tuberculosis (strain ATCC 25618 / H37Rv)) (P9WIL5 whole entry, looked up): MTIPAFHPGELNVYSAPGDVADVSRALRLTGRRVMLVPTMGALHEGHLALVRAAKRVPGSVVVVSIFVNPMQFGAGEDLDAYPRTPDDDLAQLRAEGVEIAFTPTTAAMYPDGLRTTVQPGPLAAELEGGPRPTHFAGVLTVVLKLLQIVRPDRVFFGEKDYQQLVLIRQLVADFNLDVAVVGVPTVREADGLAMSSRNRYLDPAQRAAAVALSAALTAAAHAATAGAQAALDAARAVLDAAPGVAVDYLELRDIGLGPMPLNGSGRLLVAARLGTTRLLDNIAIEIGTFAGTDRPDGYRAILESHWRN

The test has as its target Pantothenate synthetase (Mycobacterium tuberculosis (strain ATCC 25618 / H37Rv)) (UniProt P9WIL5). Nature of the test: Recombinant Mtb pantothenate synthetase (PanC) inhibitors, coupled enzyme, confirmatory (AID 375).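 Further: 0% = full reaction with vehicle and 100% = no enzyme background.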 The conditions noted are these: coupled enzyme assay; at 10 µM, stronger effect = higher value.
Consider `CC(CCc1ccccc1)NC(=O)c1ccc(Br)o1` (stereo not drawn), for which the inhibition is 0% (inactive).

`O=c1c2c3c(sc2nc2sc(C4CC4)nn12)CCCC3`: the inhibition was 0% (inactive).

Regarding `Cc1oc2c(c1C(=O)NCc1ccccc1)CCCC2`, the inhibition was 0% (inactive).

As for `Cn1c(-c2ccc(C(C)(C)C)cc2)n[nH]c1=S`, the inhibition is 0% (inactive).

In the case of `CCOC(=O)N1CCC(NC(=O)c2ccc3c(c2)N(C)CCS3)CC1`, the inhibition was 6% (inactive).

As for `CCOC(=O)CNC(=O)CSc1nnnn1-c1cc(C)ccc1C`, the inhibition was 10% (inactive).

As for `COc1ccccc1N1CCN(Cc2nnnn2CCc2ccccc2)CC1`, the inhibition is 0% (inactive).

For the molecule `c1ccc(CC2CCN(C(c3cccs3)c3nnnn3C3CCCC3)CC2)cc1` (stereo not drawn), the inhibition is 3% (inactive).

For `O=C1CC(N2CCN(C3CCc4ccccc4C3)CC2)C(=O)N1c1ccccc1` (stereo not drawn), the inhibition is 0% (inactive).

With `COc1cccc(C(=O)Nc2cc(C)c3c(=O)oc4ccccc4c3n2)c1`, the inhibition is 0% (inactive).

Regarding `c1ccc(Nc2ccccc2Nc2ccccn2)nc1`, the inhibition was 0% (inactive).

Consider `Cc1ccc(CSC2=NCCN2C(=O)C2CC2)cc1`, for which the inhibition is 2% (inactive).

On to `CC(C)(C)NC(=O)CC(CC(=O)O)c1ccccc1` (stereo not drawn), for which the inhibition was 0% (inactive).

On to `COC1=CC(=O)CC(C)C12Oc1c(Cl)c(OC)cc(OC)c1C2=O` (stereo not drawn), for which the inhibition was 0% (inactive).

With `Cc1cccc(C(OC(=O)c2ccco2)C(=O)NCc2ccccc2)n1` (stereo not drawn), the inhibition was 4% (inactive).

As for `COC(=O)c1[nH]c2cc(OC)ccc2c1NC(=O)CCN1CCCCC1`, the inhibition is 1% (inactive).

`CN(C(=O)c1ccco1)c1nnc(C23CC4CC(CC(C4)C2)C3)s1`: the inhibition was 0% (inactive).

For the molecule `CCOC(=O)c1c(NC(=O)COC(=O)c2c(C)noc2C)sc2c1CCC2`, the inhibition was 1% (inactive).

For the origin of these results see PubChem BioAssay.
